Measurements from PubChem BioAssay AID925 (National Center for Advancing Translational Sciences (NCATS), 2007).
Several values for one entry are separate records, joined by “and”; a condition that tells them apart may be missing. Equal entries are not always repeated. The campaign covered roughly 65,000 compounds. About 40 (0.06%) were called active. This is one part of a sample in which actives are shown more often than they occur. The call rests on the fitted dose curve; in most records, active means well fitted activation curve with a large enough effect; inconclusive means small, poorly fitted or top-dose-only effect; inactive means flat fitted curve, though single readings scatter.

Test: qHTS Assay for Modulators of Hemoglobin Beta Chain Splicing; further: 0% is about no effect
Conditions: HBB splicing reporter cell assay, EGFP reporter with mutant IVS2-654 intron; Potency: activation; series mostly up to 46.1 µM; activation: at the top concentration
Outline: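 HeLa cells stably expressing EGFP interrupted by mutant beta-globin intron 2 (IVS2-654), 500/well in 2% FCS. Treated with compound for 2 days at 37C. Splicing correction scored as total well GFP intensity (488 nm excitation, 500-520 nm emission); 500 nM antisense PNA served as control.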

activation, inactive:
CC(=O)CC(C)C -0.025%
Oc1cc2c(cc1O)CN(C(=S)NCCc1ccc(Cl)cc1)CCC2 -4.89%
CN1CCc2[nH]nc(-c3n[nH]c4c3CN(C)CC4)c2C1 1.49% [at 9.22 µM, normalised to 500 nM splice-correcting PNA]
CN/C(=C\[N+](=O)[O-])NCCSCc1csc(CN(C)C)n1 -1.87% [at 20.6 µM, normalised to 500 nM splice-correcting PNA]
COC(=O)NC(c1ccccc1)[C@]1(C(C)=O)CCCC1=O (stereo not given in full) 0.441% [at 9.22 µM, normalised to 500 nM splice-correcting PNA]
COc1ncc2nc(-c3ccc(Cl)cc3)c(=O)n(-c3ccccc3)c2n1 0.498%
N#CCCn1c(=O)c(-c2cc(F)cc(F)c2)nc2cnc(Oc3ccccc3)nc21 -1.62%
COc1ccc(OC)c([C@H](O)CNC(=O)CN)c1 1.06% [at 20.6 µM, normalised to 500 nM splice-correcting PNA]
Brc1cc(Br)c(Oc2cc(Br)c(Br)cc2Br)cc1Br -0.0225%
Cc1cccc(C(=O)O)c1[N+](=O)[O-] -0.133%
O=C(Cl)c1ccccc1[N+](=O)[O-] -0.267%
Cc1c2c(nc3ccccc13)-c1cccc(=O)n1C2 1.36%
COc1ccc(-n2c(=O)c(-c3cn(C)c4ccccc34)nc3cnc(OC)nc32)cc1 1.65%
N#Cc1cccc(-c2nc3cnc(N4CCNCC4)nc3n(C3CC3)c2=O)c1 -0.0364%
COc1ccccc1-c1nc(N2CCN(C)CC2)c2ccccc2n1 -1.17%
CCNC(=S)NCC -0.328%
ClC(Cl)(Cl)C(N1CCN(c2ccccc2)CC1)N1CCN(c2ccccc2)CC1 3.1% [at 9.22 µM, normalised to 500 nM splice-correcting PNA]
COc1ccc(Br)c2c1C[C@H](C(=O)O)CC2 3.18% [at 9.22 µM, normalised to 500 nM splice-correcting PNA]
C[C@H](CCC(=O)O)[C@H]1CC[C@@H]2[C@H]3CC[C@H]4C[C@H](O)CC[C@@]4(C)[C@@H]3CC[C@@]21C 1.15% [at 9.22 µM, normalised to 500 nM splice-correcting PNA]
COc1ccc(/C=C/NC(=O)c2ccc(OC)cc2)cc1 0.0031% [at 9.22 µM, normalised to 500 nM splice-correcting PNA]
COc1ccc2[nH]cc(CCNc3cc(-c4ccccc4CN(C)C)ncn3)c2c1 -1.5%
O=C(c1csnn1)N1CCC[C@@]2(CCN(Cc3nccs3)C2)C1 1.83%
Cc1nc2cnc(N3CCNCC3)nc2n(Cc2ccc(F)cc2)c1=O -0.46%
CCCn1c(-c2ccc(F)cc2)nc2c(NCC3CCCN3CC)nc(C)nc21 (stereo not given) 0.529%
COC(=O)[C@@H]1CC[C@H](C)[C@@H](c2ccc(C)cc2)N1C(=O)c1ccc(/C=N\O[C@@H](C)c2cn([C@H](CO)Cc3ccccc3)nn2)cc1 0.582% [at 9.22 µM, normalised to 500 nM splice-correcting PNA] and -0.794% [at 9.22 µM, normalised to 500 nM splice-correcting PNA]
COCCNc1ncnc2ccc(-c3cccnc3)cc12 -0.174%
COC(=O)CCCCCN1C(=O)NC(c2ccc(-c3ccccc3)cc2)C(C(=O)OCc2ccccc2)=C1C (stereo not given) -0.877%
CNC(=O)C1(C)C=CC2(CCCCC2)N1C(C)=O (stereo not given) -1.62%
Cc1cnc(CNc2nc(-c3cccnc3)nc3ccccc23)cn1 -0.583%
O=C(c1ccco1)N1CCC[C@@]2(CCN(c3ccccc3)C2)C1 -0.234%
CCN(CC)CCCCn1c(-c2ccccc2)nc2c(N3CCOCC3)nc(C)nc21 -0.944%
COC(=O)N1CCC2(CCCN(Cc3ccccc3OC)C2)CC1 -1.36%
CC(C)NC(=O)N1CCCC2(CCN(C(=O)c3cccn3C)CC2)C1 2.69%
O=C(c1ccncc1)N1CCC2(CCCN(C(c3ccccc3)c3ccccc3)C2)CC1 0.276%
O=C(O)[C@@H](S)[C@H](S)C(=O)O -1.17% [at 9.22 µM, normalised to 500 nM splice-correcting PNA]
